Results: PubChem BioAssay (EPA / NIEHS)
“And” between values parts separate entries of the source, which are not always exact repeats. Equal values may be shown once. Results filed as inconclusive are left out. More than one record can exist for a structure, and the calls need not agree. The source made the active and inactive calls. How the source made its calls, unless noted: active means hit-call score of the fitted dose curve at least 0.9, where 1 is the maximum; inactive means score below 0.9.

Legend:
[1] = BSK_3C_VCAM1: BioMAP Diversity Plus: 3C Assay for Vascular cell adhesion molecule 1 (VCAM1) Biomarker Activity (AID 2282999); conditions: BioMAP 3C HUVEC, VCAM1 ELISA, cytokine-stimulated; actives raise or lower the signal
How it was run: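 Activity fitted in both directions relative to DMSO, with ELISA measurement of the surface marker on primary HUVEC (3C) at 24 h post-treatment; parallel SRB staining (0.1% SRB, TCA-fixed, 560 nm) flagged overt cytotoxicity.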

[2] = read-out: Intercellular Adhesion Molecule 1 (ICAM1), ICAM1 (gene 3383); assay: BSK_3C_ICAM1: BioMAP Diversity Plus: 3C Assay for Intercellular Adhesion Molecule 1 (ICAM1) Biomarker Activity (AID 2283003); conditions: primary human endothelial cells (HUVEC); actives raise or lower the signal
How it was run: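 ELISA read-out of ICAM-1; HUVEC (primary human), 3C system, 24 h post-dosing; bidirectional fit vs DMSO baseline.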

[3] = BSK_3C_Proliferation: Cell Proliferation Assessment in the BioMAP Diversity Plus: 3C Assay (AID 2283006); conditions: primary human endothelial cells (HUVEC);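 on AC50: potency may reflect either rise or fall in cell number versus DMSO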
How it was run: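 HUVEC, sub-confluent; 48 h chemical exposure; 10% TCA fix, 0.1% SRB stain, A560 total protein. Gain or loss of signal fitted both directions vs DMSO control.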

[4] = target: human Retinoid X Receptor beta (RXRb), RXRB (gene 6257) (UniProt P28702); assay: ATG_RXRb_TRANS: Attagene TRANS-FACTORIAL HepG2 Assay for human Retinoid X Receptor beta (RXRb) (AID 2283013; active means hit-call score of the fitted dose curve at least 0.9, where 1 is the maximum)
How it was run: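 Read-out: reporter mRNA induction via RT-PCR plus capillary electrophoresis fluorescence, analysed as signal increase relative to DMSO. Cells were human HepG2, transiently transfected with GAL4-UAS reporter constructs and chimeric receptor-Gal4 fusions, dosed for 24 h.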

[5] = read-out: E-selectin (Homo sapiens) (UniProt P16581); assay: BSK_3C_Eselectin: BioMAP Diversity Plus: 3C Assay for Eselectin Biomarker Activity (AID 2283015); conditions: primary human endothelial cells (HUVEC); actives raise or lower the signal
How it was run: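 Human vascular endothelium from umbilical vein is exposed to test chemicals for 24 h. E-selectin levels are read by ELISA and compared with DMSO controls.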

[6] = read-out: Matrix Metallopeptidase 1 (MMP1), MMP1 (gene 4312); assay: BSK_BE3C_MMP1: BioMAP Diversity Plus: BE3C Assay for Matrix Metallopeptidase 1 (MMP1) Biomarker Activity (AID 2283024); conditions: primary human bronchial epithelial cells; actives raise or lower the signal
How it was run: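 ELISA read-out of MMP1 in human lung bronchial epithelial primary cultures, 24 h post-dose; bidirectional curve fit vs DMSO baseline, gain or loss of signal scored.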

[7] = BSK_3C_Vis: BioMAP Diversity Plus: 3C Assay for Morphology Visualization (AID 2283025); conditions: primary human endothelial cells (HUVEC);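 further: fitted both ways so gain or loss versus DMSO counts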;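 on AC50: light microscopy image of cell morphology used as background control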
How it was run: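 HUVEC, 3C system; light microscopy of morphology at 24 h post-dose. Bidirectional fit vs DMSO baseline. Secondary readout, background-control function.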

[8] = BSK_BE3C_SRB: Viability Assessment in the BioMAP Diversity Plus: BE3C Assay (AID 2283028); conditions: primary human bronchial epithelial cells;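 on AC50: fitted both ways so AC50 may mark signal gain or loss versus DMSO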
How it was run: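 Overt cytotoxicity was assessed as total protein in confluent human primary bronchial epithelial cultures 24 h after chemical addition, using 0.1% sulforhodamine B staining read at 560 nm.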

[9] = read-out: Vascular endothelial growth factor receptor 2 (Homo sapiens) (UniProt P35968); assay: BSK_4H_VEGFRII: BioMAP Diversity Plus: 4H Assay for Vascular endothelial growth factor receptor 2 (VEGFR2) Biomarker Activity (AID 2283031); conditions: primary human endothelial cells (HUVEC); actives raise or lower the signal
How it was run: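 VEGFRII levels on human vascular endothelial primary cells were determined by ELISA at 24 hours post-dosing, with gain- or loss-of-signal fitted against DMSO controls.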

[10] = read-out: Vascular cell adhesion molecule 1 (VCAM1), VCAM1 (gene 7412); assay: BSK_4H_VCAM1: BioMAP Diversity Plus: 4H Assay for Vascular cell adhesion molecule 1 (VCAM1) Biomarker Activity (AID 2283033); conditions: primary human endothelial cells (HUVEC); actives raise or lower the signal
How it was run: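 HUVEC, 24 h post-dose; VCAM-1 by ELISA. Bidirectional curve fit vs DMSO baseline. Parallel SRB total-protein stain (0.1% SRB after 10% TCA fixation, 560 nm) for cytotoxicity.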

[11] = read-out: Monocyte Chemoattractant Protein-1 (MCP1), CCL2 (gene 6347); assay: BSK_LPS_MCP1: BioMAP Diversity Plus: LPS Assay for Monocyte Chemoattractant Protein-1 (MCP1) Biomarker Activity (AID 2283081); conditions: primary human HUVEC with PBMC; actives raise or lower the signal
How it was run: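 LPS-stimulated HUVEC/PBMC co-culture; chemical, 24 h; MCP-1 by ELISA; bidirectional fit vs DMSO; cytotoxicity via SRB (0.1% stain, 10% TCA fix, 560 nm) in parallel wells.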

[12] = BSK_LPS_PGE2: BioMAP Diversity Plus: LPS Assay for Prostaglandin E2 (PGE2) Biomarker Activity (AID 2283082); conditions: primary human HUVEC with PBMC; actives raise or lower the signal;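 on AC50: secreted prostaglandin E2 measured by ELISA in LPS-stimulated co-culture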
How it was run: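 ELISA read-out of PGE2 from human umbilical vein endothelial cells co-cultured with peripheral blood mononuclear cells under LPS, 24 h post-dose. Gain or loss of signal scored relative to DMSO baseline.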

[13] = read-out: CD69, CD69 (gene 969); assay: BSK_SAg_CD69: BioMAP Diversity Plus: SAg Assay for CD69 Biomarker Activity (AID 2283089); conditions: primary human HUVEC with PBMC; actives raise or lower the signal;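 on AC50: cell surface CD69 protein quantified by ELISA with fluorescence detection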
How it was run: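 ELISA, fluorescence read-out: CD69 on human umbilical vein endothelial cell + PBMC co-culture, 24 h post-dosing. Gain or loss of signal fitted bidirectionally against DMSO baseline.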

[14] = read-out: Monocyte Chemoattractant Protein-1 (MCP1), CCL2 (gene 6347); assay: BSK_SAg_MCP1: BioMAP Diversity Plus: SAg Assay for Monocyte Chemoattractant Protein-1 (MCP1) Biomarker Activity (AID 2283090); conditions: primary human HUVEC with PBMC; actives raise or lower the signal
How it was run: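 Values derive from bidirectional fitting of ELISA-measured MCP1 against DMSO controls. Readings were taken 24 h after dosing human vascular endothelial cells co-cultured with peripheral blood mononuclear cells under superantigen stimulation.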

[15] = read-out: E-selectin (Homo sapiens) (UniProt P16581); assay: BSK_SAg_Eselectin: BioMAP Diversity Plus: SAg Assay for Eselectin Biomarker Activity (AID 2283091); conditions: primary human HUVEC with PBMC; actives raise or lower the signal
How it was run: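 Primary human endothelial cells and peripheral blood mononuclear cells were co-cultured and exposed to chemical for 24 hours. E-selectin levels were then quantified by ELISA, with bidirectional curve fitting normalised to DMSO controls.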

[16] = read-out: Monokine induced gamma interferon (MIG), CXCL9 (gene 4283); assay: BSK_SAg_MIG: BioMAP Diversity Plus: SAg Assay for Monokine induced gamma interferon (MIG) Biomarker Activity (AID 2283092); conditions: primary human HUVEC with PBMC; actives raise or lower the signal
How it was run: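 ELISA readout of MIG/CXCL9; primary human umbilical vein endothelial cells co-cultured with peripheral blood mononuclear cells; 24 h post-dose; gain/loss fit vs DMSO baseline.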

[17] = BSK_SAg_Proliferation: Cell Proliferation Assessment in the BioMAP Diversity Plus: SAg Assay (AID 2283095); conditions: primary human HUVEC with PBMC;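 further: relative cell number as total protein by SRB absorbance in sub-confluent culture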
How it was run: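 HUVEC/PBMC co-culture, 96-well. TCA-fixed (10%), 0.1% SRB stain, A560 at 96 h. Protein content used as viability readout; bidirectional fitting vs DMSO control.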

[18] = ACEA_AR_agonist_AUC_viability: ACEA Biosciences xCELLigence Real-Time Cell Analysis on Androgen Receptor Agonism for Viability (AID 2283775; active means hit-call score of the fitted dose curve at least 0.9, where 1 is the maximum;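 on AC50: viability read 80 hours after compound addition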)
How it was run: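 Viability endpoint from xCELLigence impedance in 22Rv1 prostate cells at 80 h. Eight-point series, 100 uM maximum final.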

[19] = target: Bile acid receptor (Homo sapiens) (UniProt Q96RI1); assay: ATG_IR1_CIS: Attagene CIS-FACTORIAL HepG2 Assay for human Nuclear Receptor Subfamily 1 Group H Member 4 (NR1H4), IR1 submotif (AID 2282946); conditions: IR1 reporter transcription, actives raise or lower the signal
How it was run: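 HepG2 cells transiently transfected with multiplexed cis-element reporter units read endogenous transcription factor activity. After 24 h compound exposure, reporter mRNA was quantified by RT-PCR, fluorescent labelling, HpaI digestion and capillary electrophoresis; bidirectional fitting versus DMSO baseline.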

[20] = target: human CYP2J2, CYP2J2 (gene 1573) (UniProt P51589); assay: NVS_ADME_hCYP2J2: NovaScreen (NVS) CYP450-related Enzyme Activity (ADME) Assay for human CYP2J2 (AID 2283106; active means hit-call score of the fitted dose curve at least 0.9, where 1 is the maximum)
How it was run: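 Chemicals were first tested at 10 uM in duplicate, and hits meeting criteria such as 30% inhibition were run in singleton concentration series with a 20 uM top concentration. Enzyme activity of recombinant CYP2J2 was measured by fluorescence after 1 h, relative to acetonitrile.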

Measured: AC50

Sequence of Bile acid receptor (Homo sapiens) (Q96RI1 whole entry, looked up): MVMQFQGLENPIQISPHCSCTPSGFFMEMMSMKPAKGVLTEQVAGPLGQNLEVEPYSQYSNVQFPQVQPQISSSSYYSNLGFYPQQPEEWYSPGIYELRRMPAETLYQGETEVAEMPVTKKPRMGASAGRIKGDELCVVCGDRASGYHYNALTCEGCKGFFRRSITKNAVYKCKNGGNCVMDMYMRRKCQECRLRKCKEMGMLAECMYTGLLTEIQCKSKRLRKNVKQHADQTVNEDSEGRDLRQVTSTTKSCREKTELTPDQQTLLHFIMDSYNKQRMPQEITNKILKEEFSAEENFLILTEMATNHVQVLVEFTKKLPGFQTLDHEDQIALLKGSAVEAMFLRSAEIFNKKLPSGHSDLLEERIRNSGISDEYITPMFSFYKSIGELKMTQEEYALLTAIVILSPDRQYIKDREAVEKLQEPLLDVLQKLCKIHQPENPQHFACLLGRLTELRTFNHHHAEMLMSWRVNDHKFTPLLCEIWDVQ
Sequence of E-selectin (Homo sapiens) (P16581 whole entry, looked up): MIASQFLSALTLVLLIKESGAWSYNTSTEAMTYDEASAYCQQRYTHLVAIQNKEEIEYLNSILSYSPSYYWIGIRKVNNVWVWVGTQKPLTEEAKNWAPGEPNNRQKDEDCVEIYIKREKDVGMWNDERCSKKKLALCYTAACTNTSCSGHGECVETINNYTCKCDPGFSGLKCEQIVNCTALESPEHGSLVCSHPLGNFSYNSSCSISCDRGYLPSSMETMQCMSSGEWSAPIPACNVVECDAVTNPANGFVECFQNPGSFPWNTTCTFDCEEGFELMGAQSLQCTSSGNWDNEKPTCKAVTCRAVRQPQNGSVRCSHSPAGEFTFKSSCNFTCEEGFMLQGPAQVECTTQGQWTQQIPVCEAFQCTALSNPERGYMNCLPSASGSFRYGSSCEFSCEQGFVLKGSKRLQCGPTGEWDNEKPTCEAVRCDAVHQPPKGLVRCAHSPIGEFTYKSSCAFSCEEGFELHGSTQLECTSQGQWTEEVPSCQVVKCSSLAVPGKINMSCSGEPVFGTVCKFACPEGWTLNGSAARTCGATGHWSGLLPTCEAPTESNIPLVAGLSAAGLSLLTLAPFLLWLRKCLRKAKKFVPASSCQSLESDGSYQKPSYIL
Sequence of human CYP2J2, CYP2J2 (gene 1573) (P51589 whole entry, looked up): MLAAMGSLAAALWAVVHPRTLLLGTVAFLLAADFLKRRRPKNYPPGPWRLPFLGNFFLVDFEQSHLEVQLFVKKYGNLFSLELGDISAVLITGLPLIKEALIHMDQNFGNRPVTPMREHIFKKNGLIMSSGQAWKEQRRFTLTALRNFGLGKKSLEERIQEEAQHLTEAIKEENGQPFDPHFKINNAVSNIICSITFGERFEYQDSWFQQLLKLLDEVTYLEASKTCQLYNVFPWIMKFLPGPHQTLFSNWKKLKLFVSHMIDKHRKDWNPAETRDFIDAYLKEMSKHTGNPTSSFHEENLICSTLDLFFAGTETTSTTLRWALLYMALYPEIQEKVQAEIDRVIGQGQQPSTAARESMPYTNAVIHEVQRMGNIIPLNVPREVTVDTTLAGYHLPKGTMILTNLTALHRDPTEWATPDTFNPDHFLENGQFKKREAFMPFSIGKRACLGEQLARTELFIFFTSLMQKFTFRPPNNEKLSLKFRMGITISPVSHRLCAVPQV
Sequence of human Retinoid X Receptor beta (RXRb), RXRB (gene 6257) (P28702 whole entry, looked up, the tested form may be a part): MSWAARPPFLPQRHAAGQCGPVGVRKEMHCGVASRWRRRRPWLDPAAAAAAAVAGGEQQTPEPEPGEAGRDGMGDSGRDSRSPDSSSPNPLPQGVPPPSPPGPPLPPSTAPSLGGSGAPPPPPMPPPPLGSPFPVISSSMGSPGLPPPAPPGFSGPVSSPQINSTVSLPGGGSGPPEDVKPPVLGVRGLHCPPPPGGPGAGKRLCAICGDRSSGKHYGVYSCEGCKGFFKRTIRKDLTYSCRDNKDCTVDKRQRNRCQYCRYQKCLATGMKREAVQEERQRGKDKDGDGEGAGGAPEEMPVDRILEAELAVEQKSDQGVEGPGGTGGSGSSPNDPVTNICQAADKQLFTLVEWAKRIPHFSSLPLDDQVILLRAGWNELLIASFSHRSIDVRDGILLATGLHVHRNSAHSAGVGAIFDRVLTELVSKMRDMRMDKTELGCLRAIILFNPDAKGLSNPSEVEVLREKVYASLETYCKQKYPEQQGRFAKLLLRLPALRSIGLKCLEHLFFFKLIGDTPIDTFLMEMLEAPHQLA

CC1(C)[C@H](C(=O)O[C@H](C#N)c2cccc(Oc3ccccc3)c2)[C@@H]1C=C(Br)Br
inactive: [1] | [2] | [3] | [4] | [5] | [6] | [7] | [8] | [9] | [10] | [11] | [13] | [14] | [15] | [16] | [17] | [18]
active: [12] 1.67 µM and 92.9 nM | [13] 2.07 µM | [15] 1.52 µM | [17] 3.97 µM | [18] 50 µM

CN(N=O)c1ccccc1
inactive: [19]

C[N+](C)(C)CC(=O)[O-]
inactive: [4]

O=C(NC(=O)c1c(F)cccc1F)Nc1ccc(Oc2ccc(C(F)(F)F)cc2Cl)cc1F
inactive: [19] | [4] | [18]

CC(=O)C=Cc1ccccc1
inactive: [4]

O=C(O)CCl
inactive: [4] | [18]

COCC(=O)N(c1c(C)cccc1C)N1CCOC1=O
not listed: [4] | [18] | [20]
inactive: all other assays above

c1ccc(Nc2ccc3ccccc3c2)cc1
active: [1] 34.8 µM | [2] 30.6 µM | [3] 23.6 µM | [5] 13.8 µM | [7] 8.8 µM | [8] 30 µM | [10] 29.5 µM | [12] 20 µM
not listed: [4] | [18] | [20]
inactive: all other assays above

CCSC(=O)N(CC(C)C)CC(C)C
active: [20] 1.4 µM

O=c1c(-c2ccc(O)cc2)coc2cc(O)cc(O)c12
active: [20] 979 nM and 1.06 µM and 443 nM

CC(C)(c1ccc(O)cc1)c1ccc(O)cc1
active: [20] 4.93 µM

Cc1nn(C)c(Oc2ccccc2)c1C=NOCc1ccc(C(=O)OC(C)(C)C)cc1
active: [20] 5.24 µM

N#CSCSc1nc2ccccc2s1
active: [20] 0.466 µM

CCCCOCCOCCOCc1cc2c(cc1CCC)OCO2
active: [20] 0.116 µM

CCN(CC)CCOc1ccc(C(=C(Cl)c2ccccc2)c2ccccc2)cc1
active: [20] 4.08 µM and 7.21 µM
inactive: [20]
